Out of some 650,000 compounds screened, about 5,900 (0.91%) were called active. Cut-off read from the data, not from the text of the source: active = inhibition above about 50%; inactive = the rest. Shown is part of a subset that was picked to be rich in actives.

The results in this text go back to PubChem BioAssay AID1259374 (The Scripps Research Institute Molecular Screening Center, 2018).

Microphthalmia-associated transcription factor (Homo sapiens), sequence (O75030 whole entry, looked up): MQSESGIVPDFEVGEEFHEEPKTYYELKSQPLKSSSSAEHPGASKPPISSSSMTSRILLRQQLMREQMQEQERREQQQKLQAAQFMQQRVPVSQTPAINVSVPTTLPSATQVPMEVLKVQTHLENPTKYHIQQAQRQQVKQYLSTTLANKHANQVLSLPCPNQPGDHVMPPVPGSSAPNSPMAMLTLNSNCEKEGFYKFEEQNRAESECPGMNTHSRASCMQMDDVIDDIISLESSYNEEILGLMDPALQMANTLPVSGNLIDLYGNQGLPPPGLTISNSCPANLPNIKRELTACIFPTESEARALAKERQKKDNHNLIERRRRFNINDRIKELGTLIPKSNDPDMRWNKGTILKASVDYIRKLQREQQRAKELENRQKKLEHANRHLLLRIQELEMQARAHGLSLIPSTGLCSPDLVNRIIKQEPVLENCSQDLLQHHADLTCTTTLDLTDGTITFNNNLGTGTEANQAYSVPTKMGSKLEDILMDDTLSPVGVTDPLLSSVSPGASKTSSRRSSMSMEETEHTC

The experiment concerns the target Microphthalmia-associated transcription factor (Homo sapiens) (UniProt O75030). Briefly: MITF inhibitors, primary screen, biochemical, AlphaScreen, human (AID 1259374).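 Note: 0% = vehicle wells with protein.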 The following applies: AlphaScreen MITF homodimerization, bead proximity signal; at 2.6 µM; hits give high values.
`CCCCNC(=O)c1ccc(-n2nnc3ccccc3c2=O)cc1`: the inhibition was 5.61% (inactive).

Take `CCN1CCN(CC(=O)N/N=C/c2cccc(Cl)c2)CC1`: the inhibition was 57.4% (active). Take `NS(=O)(=O)c1ccc(O)c2ccccc12`: the inhibition is 13.7% (inactive). As for `CCOc1ccc(-c2cc(N)n(S(=O)(=O)c3ccc(C)cc3)n2)cc1`, the inhibition is -6.9% (inactive). On to `O=S(=O)(c1ccc(-c2csc(N3N=C(c4cccs4)CC3c3ccc(F)cc3)n2)cc1)N1CCCCC1` (centres undefined), for which the inhibition was 12% (inactive). Regarding `Cc1ccc2c(c1)-c1c(cnn1CC(=O)NCc1ccccn1)CO2`, the inhibition was -4% (inactive).

In the case of `COc1ccccc1C(=O)NCC(c1ccc2c(c1)CCCN2C)N1CCOCC1` (centres undefined), the inhibition was -1.79% (inactive). For the compound `COC(=O)c1sc2nc(C)[nH]c(=O)c2c1C`, the inhibition is -2% (inactive). On to `CC1=C(C#N)C(=O)NC(=O)/C1=C\c1ccc(-c2cccc(Cl)c2)o1`, for which the inhibition is -5.17% (inactive). Take `COc1ccc(CN2CCC3(CC2)c2ccccc2[C@@H](NC(=O)CSC)[C@@H]3OC)cc1`: the inhibition is 5.12% (inactive). Regarding `CCOc1cc(CN2CCN(C(=O)c3ccccc3F)CC2)ccc1OC`, the inhibition is 34.4% (inactive). For the compound `Cc1ccc(OCC(=O)N2CCC(C(=O)O)CC2)cc1C`, the inhibition was 6.47% (inactive). In the case of `O=C(N/N=C/c1ccncc1)c1cnn(-c2ccccc2)c1C(F)(F)F`, the inhibition was -19.6% (inactive). Turning to `CCOc1cccc(/C=N/NC(=O)c2ccc(C)nc2)c1O`, the inhibition is 49.4% (inactive).

For `O=C(OCCN=C1NS(=O)(=O)c2ccccc21)c1ccc([N+](=O)[O-])cc1`, the inhibition was -14% (inactive). As to `COCCN1C(=O)/C(=C/c2cc(OC)c(O)c([N+](=O)[O-])c2)SC1=S`, the inhibition was 14.8% (inactive). For the compound `COc1cc(CN2CCN(Cc3ccco3)CC2)c([N+](=O)[O-])cc1OC`, the inhibition is 84.4% (active). As to `c1ccc(CC2CCN(c3nc4ccccc4n4cnnc34)CC2)cc1`, the inhibition is -0.95% (inactive). To `CC1CCC2C(=O)N(C(CC(=O)O)c3ccco3)C(=O)C2C1` (centres undefined) belongs 32.9% (inactive); to `CS(=O)(=O)Nc1ccc(C(=O)Nc2ccc(Br)c(Cl)c2)cc1`, 11.7% (inactive). As to `CCN(CC)CCNC(=O)c1sc2ncn(Cc3ccccc3F)c(=O)c2c1C`, the inhibition is -7.31% (inactive). Regarding `COc1ccccc1NC(=O)Cn1cnc2sc(C(=O)O)c(C)c2c1=O`, the inhibition is -5% (inactive). Regarding `COC(=O)c1ccccc1S(=O)(=O)C1CCN(Cc2cccnc2)CC1`, the inhibition was 13.1% (inactive). For the compound `CN(C)CC(C)(C)CNCc1nnc(-c2ccccc2)o1`, the inhibition is 56.2% (active). Take `CCOc1cccc(C2C(C(=O)OCCOc3ccccc3)=C(C)NC3=C2C(=O)CCC3)c1` (centres undefined): the inhibition is 59.2% (active).

Take `O=C(c1cccs1)N1CCC(N2CCN(Cc3ccccc3)CC2)CC1`: the inhibition is 76.7% (active). Take `COc1cccc(C(C)N(C)C(=O)c2cc(COc3ccc(C(C)=O)cc3)on2)c1` (centres undefined): the inhibition was 11.1% (inactive). As for `Cc1ccc(C)c(NCN2C(=O)CSC2=O)c1`, the inhibition was 17.9% (inactive). Next, `CCOC(=O)C1=C(O)/C(=C\c2cccc(Cl)c2)N=C1C`: -3.89% (inactive). As for `CC(=O)NS(=O)(=O)c1ccc(-c2ccc(C=C(C#N)C#N)o2)cc1`, the inhibition is 64.8% (active). On to `COc1cc(CN2CCCC(CO)C2)c([N+](=O)[O-])cc1OC` (centres undefined), for which the inhibition is 12.4% (inactive).

With `CC(C)NC(=O)/C=C/c1cccc([N+](=O)[O-])c1`, the inhibition was -4.32% (inactive). Next, `C=CCn1c(C)cc(-c2csc(NC(=O)c3ccc([N+](=O)[O-])s3)n2)c1C`: 5.62% (inactive); `COc1cccc(CN2CCOCC2)c1OC`: -5.85% (inactive). `CC(=O)NC(c1cccs1)c1cc(Cl)c2cccnc2c1O` (centres undefined): the inhibition is 59.1% (active). Next, `COc1cc(Nc2nc(Nc3cc(OC)c(OC)c(OC)c3)c3[nH]cnc3n2)cc(OC)c1OC`: -7.41% (inactive); `CCN(CC)CCN1CCN(c2ncc(-c3ccccc3)n3ccnc23)CC1`: 8.61% (inactive); `CCN(CC)C(=O)C1CCCN(Cc2cccc(Cl)c2)C1` (centres undefined): 55.2% (active). For `CCN(CC)CC(=O)Nc1nn(-c2ccccc2)nc1C(N)=O`, the inhibition was -0.44% (inactive). In the case of `O=C(Nc1cccs1)N1CCC(Cn2c(COc3ccccc3)nc3ccccc32)CC1`, the inhibition was 12.3% (inactive). Next, `COC(=O)C1(C)NC(c2ccccc2OC)C2C(=O)N(c3ccccc3)C(=O)C21` (centres undefined): 17.7% (inactive); `O=C(Cn1cncn1)NCCCOc1cccc(CN2CCCCCCC2)c1`: -3.47% (inactive); `COc1ccccc1N=Cc1cccc(O)c1O`: -5.98% (inactive). Consider `O=C(OCC(=O)N1CCN(C(=O)c2ccco2)CC1)c1ccc(O)cc1`, for which the inhibition is -0.03% (inactive). Next, `COCc1nc2ccccc2n1CCc1noc(-c2ccco2)n1`: 82% (active).

`C=CCc1cc(C)ccc1OCCCn1ccnc1`: the inhibition was 64.5% (active). Consider `c1cc2c(cc1CNc1nc(Nc3ccc(N4CCOCC4)cc3)c3ncn(C4CCCCC4)c3n1)OCO2`, for which the inhibition was 53.1% (active). Take `CCCCOC(=O)c1ccc(NC(=O)C2C3C=CC(O3)C2C(=O)O)cc1` (centres undefined): the inhibition is -9.29% (inactive). Consider `Cc1noc(C)c1S(=O)(=O)N1CCN(Cc2nc3ccccc3n2C)CC1`, for which the inhibition is 8.13% (inactive).

On to `Cc1ccccc1OCc1nnc(SCC(=O)NC(C)(C)C)n1C`, for which the inhibition is 11.7% (inactive).

Consider `NC(=O)c1ccccc1NC(=O)CNCc1ccco1`, for which the inhibition was -15.5% (inactive).

Regarding `O=C(c1cnn2c(C(F)(F)F)cc(-c3ccco3)nc12)N1CCN(C(c2ccccc2)c2ccccc2)CC1`, the inhibition is -6.87% (inactive). Next, `COc1cc(NC(C)C(=O)Nc2ccc(C(C)=O)cc2)cc(OC)c1` (centres undefined): 0.12% (inactive); `CS(=O)(=O)N(Cc1ccccc1)c1ccccc1C(=O)N1CCCCCC1`: -12% (inactive); `Cc1cc(NC(=O)c2ccc(N(C)C)cc2)no1`: 7.76% (inactive).

Consider `Cn1c(=O)c2c(nc(N3CCCCC3)n2CCNC2=NCCCCC2)n(C)c1=O`, for which the inhibition is 0.31% (inactive). For `Cc1ccc(C2=NN3C(=N)/C(=C/c4ccco4)C(=O)N=C3S2)cc1`, the inhibition is -3.9% (inactive). For `Cc1ccc(C(C)C)c(OCC#CCN2CCNCC2)c1`, the inhibition was 77.2% (active).

As for `O=C(NN1CCOCC1)c1cccc(F)c1`, the inhibition is 0.76% (inactive).
